Sampled rows, rich in hits. Any-hit rate of the full collection: about 11%.
JMJD2A Tudor inh: blocks the human JMJD2A Tudor domain. O75164. Potency, µM (series often up to 114 µM), for the others: top-dose activity change, negative = inhibition, most hits filed as inhibitors. AID 504339. AlphaScreen JMJD2A-Tudor / H3K4me3 peptide binding. 390,000 tested, 4.4% active; further: on the % scale 0 is the no-effect control and ±100 the full control effect; nearly all actives have a fitted effect of over 50% in size
L3MBTL1 inh-1: L3MBTL1 (human) inhibition. AID 485360. 230,000 tested, 0.66% active. Potency, µM (top dose mostly 57.1 µM), for inactives: top-dose activity, negative = inhibition, most hits filed as inhibitors. Q9Y468. AlphaScreen L3MBTL1–H3K9me1 peptide binding; further: on the % scale 0 is the no-effect control and ±100 the full control effect; nearly all actives have a fitted effect of over 60% in size
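L3MBTL1 50 nM + b-AHA-H3(1-15)K9me1 75 nM, 30 min RT; compound added, 30 min RT; streptavidin donor/Ni-chelate acceptor beads 10 ug/mL each final, 30 min RT dark; AlphaScreen read.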
HP1b chromo inh: inhibitors of HP1-beta chromodomain binding to methylated histone tails; AlphaScreen HP1-beta / biotin-H3K9me3 peptide binding; 390,000 tested, 0.56% active; Potency, µM (top dose mostly 114 µM), without a hit: at the top dose activity change, negative = inhibition, usual class: inhibitors; further: nearly all actives have a fitted effect of over 70% in size
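Compound inhibition of the preformed complex between 50 nM HP1-beta and 50 nM biotinylated H3K9me3 peptide was read by AlphaScreen. Buffer was PBS pH 7.4 with 0.01% Tween-20. Incubations ran 30 min at room temperature, with 10 ug/mL donor/acceptor beads.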
G9a inh: G9a (human) methyltransferase inhibition. 350,000 tested, 8.8% active. G9a H3K9 monomethylation, AlphaScreen, 2 h. Potency, µM (doses to about 102 µM), inactives show top-dose activity, negative = inhibition, hits mostly inhibitors; further: on the % scale 0 is the no-effect control and ±100 the full control effect; nearly all actives have a fitted effect of over 75% in size
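G9a (20 nM) preincubated 15 min RT with compounds, then 500 nM biotinylated H3K9 peptide and 20 uM SAM added; 2 h RT reaction. Monomethyl-H3K9 product detected by AlphaScreen with anti-H3K9me1 antibody, streptavidin donor and anti-rabbit IgG acceptor beads.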
BAZ2B block: inhibitors of human BAZ2B bromodomain; Q9UIF8; AlphaScreen BAZ2B-H3K14Ac peptide displacement; Potency, µM (titrated, usually from 114 µM), inactives show at the top dose activity change, negative = inhibition, most hits filed as inhibitors; 360,000 tested, 4.4% active; AID 504333; further: on the % scale 0 is the no-effect control and ±100 the full control effect; nearly all actives have a fitted effect of over 60% in size
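Complex of BAZ2B and biotin-H3K14Ac (50 nM apiece) forms over 30 min at RT, then faces library compounds up to 110 uM for another 30 min; AlphaScreen beads added, 20 min dark incubation, luminescence read.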
L3MBTL1 inh-2: L3MBTL1 binding inhibition validated. shares compounds with L3MBTL1 inh-1. L3MBTL1 methyl-lysine binding inhibition, biochemical qHTS. Potency, µM, usual class: inhibitors. 500 tested, 91% active; further: nearly all actives have a fitted effect of over 70% in size
L3MBTL1 ctr: AlphaScreen signal inhibition, L3MBTL1 hit counter-screen; Potency, µM (doses to about 57.1 µM), for inactives: top-dose activity change, negative = inhibition, hits mostly inhibitors; AID 602224; shares compounds with L3MBTL1 inh-1; AlphaScreen counterscreen, signal inhibition; 500 tested, under 10 active; further: 0% is about no effect
* hit, by the source's call; ? = inconclusive; nt = no result given; [ ] = another dose, or the depositor's remark. The call rests on the fitted dose curve; in most records, active means well fitted curve in the direction sought with a large enough effect; inconclusive means small, poorly fitted or top-dose-only effect, or another doubt; inactive means no such curve, though single readings can be large; an effect the other way counts as inactive or inconclusive. Potency means the concentration at half of the fitted maximal effect.

SMILES | JMJD2A Tudor inh | L3MBTL1 inh-1 | HP1b chromo inh | G9a inh | BAZ2B block | L3MBTL1 inh-2 | L3MBTL1 ctr
Cc1ccc(N=C2NC(=O)S/C2=C\c2ccco2)cc1 | 17.8µM* | 25.1µM* | 0.8% | ? | 63.1µM* | 11.9* | 7.0%
Cc1ccccc1N=C1NC(=O)/C(=C/c2cccn2-c2cccc(C(=O)O)c2)S1 | 50.1µM* | 39.8µM* | ? | 28.2µM* | 39.8µM* | 4.23* | -20.8%
CCc1nc2sc3ccccc3c(=O)c2c(=O)n1Cc1ccco1 | 56.2µM* | 31.6µM* | -10.0% | -18.6%[59 µM] | ? | 16.8* | 9.0%
Cc1ccc(CCNC(=O)C2COc3ccccc3C2)cc1 (stereo not drawn) | -14.4% | nt | 12.4%[57 µM] | 12.5%[59 µM] | 0.3% | nt | nt
CC(=O)Oc1ccc2c(=O)c(Oc3ccccc3)coc2c1OC(C)=O | ? | 14.1µM* | -12.2% | 8.91µM* | 50.1µM* | 9.47* | 8.9%
OCCc1c[nH]c2ccccc12 | -8.2% | nt | 16.8% | 1.5%[12.7 µM] | -7.6% | nt | nt
O=C1NN(c2ccccc2)C(=O)/C1=C/c1ccc(-c2ccc(C(=O)O)cc2)o1 | 56.2µM* | 12.6µM* | ? | nt | 50.1µM* | 2.99* | ?
CCn1c(=O)cc(SCC(=O)NCc2ccc(F)cc2Cl)c2ccccc21 | -2.7% | nt | 30.7% | -2.4%[59 µM] | -2.6%[57.1 µM] | nt | nt
CC(=O)c1ccc(N2CCN(C(=O)c3cc4c(s3)-c3ccccc3OC4)CC2)cc1 | -2.5% | nt | 36.2% | 2.1%[59 µM] | 9.9% | nt | nt
CCOC(=O)CSc1nc2c(sc(=S)n2-c2ccc(CC)cc2)c(=O)[nH]1 | -23.9% | nt | 28.9% | ? | -23.1% | nt | nt
Cc1ccc(-c2nc3c(c(=O)[nH]c(=O)n3Cc3ccccc3)n2C)o1 | ? | 10µM* | -11.4% | 1.41µM* | ? | 3.36* | 15.9%
CCCN(CCC)c1nc(N)nc(C#N)n1 | 3.8%[57.1 µM] | nt | 22.5%[57 µM] | nt | nt | nt | nt
CCNC(=O)COC(=O)c1cc(-c2ccco2)nc2ccccc12 | 56.2µM* | 25.1µM* | ? | 39.8µM* | 50.1µM* | 4.23* | 6.4%
Cc1ccc(NC(=O)N(Cc2c[nH]c3ccccc23)C2CCCCCC2)cc1C | ? | nt | -1.3% | -34.0%[59 µM] | nt | nt | nt
COC(=O)c1nn(-c2ccc(C)cc2)ccc1=O | -14.0% | -0.1%[11.4 µM] | 38.6% | 4.0% | -7.4% | nt | nt
Cc1nn(-c2ccccc2)c2nc(-c3ccco3)cc(C(=O)O)c12 | ? | 11.2µM* | 9.4% | 20µM* | ? | 1.06* | 2.5%
O=C(/C=C/c1ccco1)NC(=S)Nc1cccc([N+](=O)[O-])c1 | ? | 35.5µM* | -8.8% | -42.5%[59 µM] | ? | 23.8* | -1.1%
CCN(Cc1nc(-c2ccc(OC)c(OC)c2)no1)S(=O)(=O)c1ccc(OC)cc1 | -11.0% | nt | 30.0% | 0.2%[59 µM] | 3.0% | nt | nt
Cc1cccc(/C=C(\C(=O)O)c2ccc(S(=O)(=O)N3CCCC3)s2)c1 | ? | 28.2µM* | -9.6% | nt | nt | 5.32* | 2.8%
Cc1c(C)n(CCc2ccccc2)c2ncnc(NCCCO)c12 | ? | nt | -8.1% | -32.9%[12.7 µM] | ? | nt | nt
COC(=O)/C(C#N)=C(/Nc1ccc(F)c(Cl)c1)C(F)(F)F | -7.6% | -10.7% | 26.8% | 0.6% | -17.6% | nt | nt
Oc1c(Br)cc(Br)cc1C=Nc1ccc2c(c1)OCCO2 | -3.6% | nt | 49.7% | -39.4% | 7.2% | nt | nt
O=C(O)c1cc(-c2ccco2)nc2ccccc12 | 25.1µM* | 22.4µM* | 44.7µM* | 28.2µM* | ? | 2.99* | -4.5%
O=S1(=O)Nc2c(ccc3cccnc23)-c2ccccc21 | 5.62µM* | 11.2µM* | 29.0% | -53.7%[59 µM] | 6.31µM* | 2.99* | 9.47µM*
CC(=O)Nc1c(C(=O)Nc2ccccc2F)oc2ccccc12 | 8.9% | nt | 39.3% | 18.7%[59 µM] | -31.6% | nt | nt
SMILES | JMJD2A Tudor inh | L3MBTL1 inh-1 | HP1b chromo inh | G9a inh | BAZ2B block | L3MBTL1 inh-2 | L3MBTL1 ctr
Cn1cnnc1SCC(=O)Nc1ncc([N+](=O)[O-])s1 | 28.2µM* | 28.2µM* | ? | nt | nt | 1.68* | -0.1%
Cc1ccc(NC(=O)c2oc3ccc(S(=O)(=O)N4CCCCCC4)cc3c2C)c(C)c1 | -18.3% | nt | 54.0% | 1.6%[59 µM] | 8.6% | nt | nt
CC(NC(=O)C(=O)Nc1c2c(nn1-c1ccc(F)cc1)CSC2)c1ccccc1 (stereo not drawn) | -2.3% | nt | 45.7% | 27.0%[59 µM] | 0.4% | nt | nt
O=C(Nc1cc2c(oc1=O)CCCC2=O)c1ccc(Cl)cc1 | 14.1µM* | 15.8µM* | -65.5% | 3.5%[12.7 µM] | 39.8µM* | 3.77* | 11.1%
CC1=NOC(=O)/C1=C\c1ccc(-c2ccc(Cl)c(C(=O)O)c2)o1 | 79.4µM* | 20µM* | ? | 15.8µM* | 79.4µM* | 2.67* | -21.2%
Cc1ccc2nc(-c3ccc(Cl)c(NC(=O)COc4ccc([N+](=O)[O-])cc4)c3)oc2c1 | -11.9% | nt | 52.2% | 9.2%[59 µM] | -2.8% | nt | nt
COC(=O)c1ccc(N2NC(=O)/C(=C/c3ccc(-c4ccc(Cl)c(C(=O)O)c4)o3)C2=O)cc1 | 56.2µM* | 6.31µM* | ? | 17.8µM* | 50.1µM* | 1.68* | -16.7%
O=C1NC(=O)/C(=C/c2ccc(-c3cc(C(=O)O)ccc3Cl)o2)S1 | -18.9% | 7.08µM* | 15.3% | nt | -11.6% | 8.44* | -6.3%
N#CCc1ccc(NC(=O)/C=C/c2ccc([N+](=O)[O-])o2)cc1 | ? | 3.98µM* | 16.5% | 70.8µM* | ? | 26.7* | 11.0%
O=C(NC1CCCN(c2ccc(C(F)(F)F)cn2)C1)c1ccncc1 (stereo not drawn) | -9.0% | nt | 23.6% | -0.2% | -3.1% | nt | nt
O=C(O)CCCN1C(=O)/C(=C\c2ccc(-c3nc4ccccc4s3)o2)SC1=S | -31.6%[11.4 µM] | 3.55µM* | 17.8µM* | nt | 7.94µM* | 4.23* | ?
N#C/C(=C\c1ccc(C(=O)O)cc1)c1nc2sc3c(c2c(=O)[nH]1)CCCC3 | ? | 22.4µM* | -33.1% | 39.8µM* | 44.7µM* | 10.6* | -24.2%
COc1ccccc1C(CC(=O)Nc1nccs1)c1ccco1 (stereo not drawn) | ? | -2.5% | 10.2% | -20.5%[59 µM] | -36.8% | nt | nt
Oc1c(CN2CCOCC2)cc(-c2ccccc2)cc1CN1CCOCC1 | -24.9% | -4.8% | 21.1% | 0.2% | -37.2% | nt | nt
